Results as given in the supplement of paper PMC6555819.

Key:
Test in all cases: PBM binding z-score (relative to random genomic background probes); higher = stronger binding; sequences stand for … in GC…GCGATTGACAGCGTAGAATGAAGG
[1] = test system: PPARg:RXRa DBDmut IVT, anti-RXR (DBD mutation: RXRa K156A/R161A, NR concentration 270 nM, RXRa partner concentration 90 nM)
In short: (§1)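 On custom Agilent 4×180K arrays, double-stranded probes with 34-nt variable regions carried direct-repeat seeds, single-nucleotide variants, half-site ablations or random human genomic background. Ligand-free nuclear receptor dimers were applied for 1 h, and binding was read with antibodies against each partner (one per run). Binding z-scores come from regression-normalized fluorescence, with the random background probes as reference.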

[2] = test system: PPARg:RXRa IVT, anti-PPARg (NR concentration 270 nM, RXRa partner concentration 90 nM)
In short: as §1

[3] = test system: PPARg DBDmut:RXRa IVT, anti-PPARg (DBD mutation: PPARg1 K132A/R137A, NR concentration 270 nM, RXRa partner concentration 90 nM)
In short: as §1

[4] = test system: PPARg DBDmut IVT, anti-PPARg (DBD mutation: PPARg1 K132A/R137A, NR concentration 270 nM)
In short: as §1

[5] = test system: PPARg homodimer (NR concentration 180 nM)
In short: as §1

[6] = test system: PXR:RXRa (NR concentration 270 nM, RXRa partner concentration 90 nM)
In short: as §1

[7] = test system: PXR homodimer (NR concentration 270 nM)
In short: as §1

[8] = test system: RARa:RXR (NR concentration 270 nM, RXRa partner concentration 90 nM)
In short: as §1

[9] = test system: RARa homodimer (NR concentration 270 nM)
In short: as §1

[10] = test system: RARb:RXRa (NR concentration 270 nM, RXRa partner concentration 90 nM)
In short: as §1

[11] = test system: RARb homodimer (NR concentration 270 nM)
In short: as §1

[12] = test system: RARg:RXRa (NR concentration 270 nM, RXRa partner concentration 90 nM)
In short: as §1

[13] = test system: RARg homodimer (NR concentration 270 nM)
In short: as §1

[14] = test system: RXRa DBDmut IVT, anti-RXR (DBD mutation: RXRa K156A/R161A, NR concentration 90 nM)
In short: as §1

[15] = test system: RXRa homodimer (NR concentration 180 nM)
In short: as §1

[16] = test system: THRa:RXRa (NR concentration 90 nM, RXRa partner concentration 90 nM)
In short: as §1

[17] = test system: THRa homodimer (NR concentration 90 nM)
In short: as §1

[18] = test system: VDR:RXRa (NR concentration 270 nM, RXRa partner concentration 90 nM)
In short: as §1

[19] = test system: VDR homodimer (NR concentration 270 nM)
In short: as §1

Sequence	PBM binding z-score [1]	PBM binding z-score [2]	PBM binding z-score [3]	PBM binding z-score [4]	PBM binding z-score [5]	PBM binding z-score [6]	PBM binding z-score [7]	PBM binding z-score [8]	PBM binding z-score [9]	PBM binding z-score [10]	PBM binding z-score [11]	PBM binding z-score [12]	PBM binding z-score [13]	PBM binding z-score [14]	PBM binding z-score [15]	PBM binding z-score [16]	PBM binding z-score [17]	PBM binding z-score [18]	PBM binding z-score [19]
ACTAGCAGGCCATGTTTGGGTCACTCAAACAAAG	0.691	1.13	-0.241	-1.08	0.0761	0.404	-0.559	1.37	-0.914	1.72	1.98	2.04	1.42	-0.345	0.614	2.24	1.21	0.631	-0.169
ATACCAAGGTGATCGTGCGGTCGTTGATACTAAC	0.367	0.959	-0.0975	-0.386	-0.0029	0.16	0.0689	-0.0765	0.173	0.748	0.887	0.886	0.233	-0.0167	0.159	1.23	0.424	0.18	0.302
ATCTCTAGGTAGCCAAGTTCAGTGAATGCCGAAC	0.328	0.377	-0.173	0.614	0.13	1.2	0.957	0.266	0.228	0.669	0.866	0.375	0.381	0.591	0.0776	0.48	0.337	2.24	2.15
ATATGTAGGTTACATCCGGGCCATTCAGGCTATG	7.19	7.09	3.74	3.02	0.583	0.633	0.119	0.816	0.221	1.15	0.788	1.35	0.995	0.497	0.936	2.04	0.851	0.659	0.406
AGAATGAGGTTATACGTAGATCAGGAAAGAAAGT	4.05	2.36	1.21	0.76	0.606	1.23	0.488	1.71	0.559	1.37	0.817	1.68	1.3	1.77	2.25	2.15	0.219	1.51	0.894
TGTCAAAGTTCAAACGTAACGTAAGTATCCACAC	0.502	4.09	1.75	1.83	2.5	5.07	4.65	3.8	1.09	4.99	3.89	5.71	6.15	4.86	5.15	2.12	-0.319	4.68	4.63
TAGCCTAGGTCATGCGTGCCAGTATAGTGTCGGC	1.88	3.12	0.14	0.765	1.62	1.51	-0.776	2.65	-0.307	3.77	3.14	3.78	3.75	0.805	2.85	2.96	1.22	2.31	0.552
